# Screening results deposited in PubChem by National Center for Advancing Translational Sciences (NCATS).
# Pf Dd2 inh = inhibitors of Plasmodium falciparum Dd2 growth; 120,000 compounds, 4.3% hits; Potency, µM (highest dose often 28.9 µM), inactives show top-dose activity, negative = inhibition, most hits filed as inhibitors; AID 1347417; P. falciparum Dd2 growth, SYBR Green, 72 h; active means well fitted inhibition curve with a large enough effect;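 further: plate controls were DMSO vehicle for no effect and reference drug for full effect; nearly all actives have a fitted effect of over 65% in size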
#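 Infected erythrocytes (Dd2, 0.3% parasitemia, 2.5% hematocrit final) are added to compound in RPMI-1640/Albumax II medium, grown 72 h at 37C in low oxygen, then lysed with saponin/Triton-X containing SYBR Green and read by fluorescence.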
# * hit, by the source's call; i = inactive; [ ] = another dose, or the depositor's remark. The sample as a whole holds a higher share of hits than the screen did. Potency means the concentration at half of the fitted maximal effect.
SMILES,Pf Dd2 inh
CCc1noc([C@@H]2CC(F)(F)CN2C(=O)CCn2ccnc2)n1,4%
Cc1cc(NC(=O)CSc2nc3c([nH]c4ccccc43)c(=O)n2-c2ccccc2)no1,-26%
O=C(COc1ccccc1)Nc1ccc([C@@H](O)[C@H]2COCC(=O)N2CC2CC2)cc1,-1%[44.1 µM]
CN(C)C[C@@H]1CN(C)C[C@H]1NS(=O)(=O)c1ccc(Br)cc1,1.8µM*
COc1ccc(CN2CCc3nc(N4CCN(C)CC4)[nH]c(=O)c3CC2)cc1,i[5.79 µM]
O=C1CC(c2noc(-c3cccc(F)c3)n2)CN1c1ccc(F)c(Cl)c1 (stereo not drawn),74%
CCOc1ccc(NC(=O)c2c(NCc3cccnc3)sc3c2CCCC3)cc1,13µM*
COc1ccc2nc([C@H]3CCN(CCCc4ccccc4)C3)[nH]c2c1,11µM*
COC(=O)c1ccc(NC(=O)CSc2ccc(-c3sc(-c4ccccc4)nc3C)nn2)cc1,13µM*
O=C1COc2ccc(-c3cccnc3)nc2CN1Cc1ccc(C(F)(F)F)cc1,-25%[44.1 µM]
O=C(c1ccccc1)N1CCc2nc(C3CC3)nc(-c3ccc(O)cc3)c2CC1,-2%
COc1ccc(N2CCN(C(=O)CN3CCSc4ccccc43)CC2)cc1,7%
COc1ccc(-c2nc3ccccc3n3c(-c4cccc(C)c4)c4c(=O)n(C)c(=O)n(C)c4c23)cc1OC,11µM*
Cc1cc(C)cc(C(=O)N2CCCC(n3cc(-c4nc(C(C)C)no4)nn3)C2)c1 (stereo not drawn),136%
Cc1noc(C)c1-c1cc2cc(C(C)C)oc2c(Nc2ccn(C)n2)n1,-2%[44.1 µM]
COc1ncccc1-c1cc(-c2c(C)noc2C)cc2c1C(=O)N(C)C2=O,i
CN1CCN(C(CNC(=O)C(=O)Nc2ccc(F)cc2)c2cccnc2)CC1 (stereo not drawn),-8%
COc1cc(OC)cc(-c2nc3nc(C)c(CCC(=O)NCCC(C)C)c(C)n3n2)c1,43%
CCOc1ccccc1NC(=O)N1CCCCCCNC(=O)CC1c1ccccc1 (stereo not drawn),-41%
O=C1CO[C@H]2CN(Cc3ccncc3)C[C@H]2N1Cc1ccc(F)cc1,-5%[44.1 µM]
Cc1cccc(CN2CCn3c(nnc3[C@@H]3C[C@@H](O)CN3Cc3cccnc3)C2)c1,-16%
COCC1CN(C(C)=O)CC12CCN(Cc1cccc(OC)c1OC)CC2 (stereo not drawn),i
Fc1ccc(-c2nc3nccc(-c4ccsc4)n3n2)cc1Cl,-7%
Cn1cc([C@@H](NC(=O)CCc2ccc3c(c2)OCO3)C2CC(O)C2)cn1 (stereo partly drawn),-13%
O=C(NC1CCOCC1)c1ccc2c(c1)OCCN(c1ccccc1)C2,i
SMILES,Pf Dd2 inh
C[S+](=O)([O-])N1CC2(CCCN2CC2CCCCC2)Cc2ccccc21 (stereo not drawn),8.9µM*
COCC(=O)Nc1ccc([C@H]2OCC(=O)N(Cc3cccnc3)[C@@H]2CO)cc1,14%[44.1 µM]
O=C(NCCCn1ccnc1)c1nc(-c2ccccc2)cc2[nH]ccc12,11µM*
Cc1ccc(C)c(NC(=O)CN(CCc2ccccc2)S(=O)(=O)c2ccccc2)c1,7%
COc1ccc(CCNC(=O)c2cc(=O)c3cc(C)cc(C)c3o2)cc1OC,7%
CCn1cc(CN2CCCC(c3nc4c(C)cccc4[nH]3)C2)cc1C#N (stereo not drawn),13µM*
CCOc1ccc(C2c3[nH]c4ccccc4c3CCN2C(=O)CSCc2ccc(F)cc2)cc1 (stereo not drawn),11µM*
COCC1CN(C2CCC2)CC12CCN(C(=O)CCn1cc(C)cn1)CC2 (stereo not drawn),-15%
Cn1c(CN2CCCCC2)nc2cc(NC(=O)c3ccc(Cl)cc3)ccc21,-14%
COc1ccccc1-c1nnc([C@H]2CCN(Cc3cccnc3)C2)o1,13µM*
COc1ccc(CNC(=O)N2CCC3(CC2)CC(Cc2nc(C4CC4)no2)CCO3)cc1 (stereo not drawn),-10%
CN(C)c1ccc(CN2CCC3(C2)C(=O)Nc2ccccc23)cc1 (stereo not drawn),i
O=C1CC(c2ccccc2)N(C(=O)C2CC2)CCCN(C(=O)NC2CCCCC2)CCN1 (stereo not drawn),i
Cc1occc1-c1nc2ncccc2[nH]1,-13%[44.1 µM]
CCOC(=O)C1=C(CNCc2ccccc2)NC(=O)NC1c1ccc(C)cc1 (stereo not drawn),10µM*
COc1ccc(CNCC2(COc3cccnc3)C[C@@H](O)[C@@H](O)C2)cc1 (stereo partly drawn),-17%[44.1 µM]
CN(Cc1ccccc1)Cc1cn(C[C@H]2O[C@@H](CC(=O)NCc3ccc(F)cc3)[C@H](O)[C@@H]2O)nn1,-2%
CCn1ncc(NC(=O)Cn2ncc3cc(-c4ccc(C)cc4F)ccc32)n1,-22%
Cc1cccc([C@H]2C[C@@H](O)[C@@H](O)[C@@H]2NC(=O)C2CCOCC2)c1,24%[44.1 µM]
O=C1NCc2ccccc2CC12CCN(Cc1cc(F)ccc1F)C2 (stereo not drawn),-16%
Cc1nc(N2CCC(NC(=O)c3cccnc3)CC2)cc(C(F)(F)F)n1,i
C=CCn1cc2c3c(cccc31)[C@H](CC(C)C)N[C@H](C(=O)NCCN1CCOCC1)C2,i
